Source: PubChem BioAssay
Cycloheximide cs = Cycloheximide Counterscreen for Small Molecule Inhibitors of Shiga Toxin; cell reporter, cycloheximide protein synthesis inhibition counterscreen; max response, %; 300,000 compounds, 12% hits; AID 2314, 2010; in the data active = max response mostly above about 13%, no sharp cut-off; inactive = mostly below about 14%; note: read at 38.3 µM for the half of the compounds with a filed dose; 0% is about no effect
Pf growth 96h = Primary qHTS for delayed death inhibitors of the malarial parasite plastid, 96 hour incubation; P. falciparum luciferase reporter growth, 96 h; Potency, µM (doses to about 28.7 µM), for the others: top-dose activity change, negative = inhibition, usual class: inhibitors; 320,000 compounds, 6.9% hits; note: potency is the fitted concentration of half-maximal effect; % is set by controls: 0 for no effect and ±100 for the full control effect
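Erythrocytes infected with luciferase-expressing P. falciparum were dispensed at 2% hematocrit and 0.05% parasitemia (final), then incubated with compounds 96 hours at 37 C in 5% CO2. Luminescence after detection reagent addition reported growth.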
MARV entry inh = qHTS for inhibitors of binding or entry into cells for Marburg Virus; AID 540276, 2011; Marburg virus pseudotyped entry inhibition, cell reporter; Potency, µM (titrated, usually from 37.8 µM), inactives show top-dose activity change, negative = inhibition, hits mostly inhibitors; 300,000 compounds, 1.8% hits; calls by dose curve; tested in HEK293 cells; note: potency is the fitted concentration of half-maximal effect; % is set by controls: 0 for no effect and ±100 for the full control effect
Lassa entry inh = qHTS for Inhibitors of binding or entry into cells for Lassa Virus | Lassa virus pseudotype entry inhibition, cell reporter | Potency, µM (top dose mostly 37.9 µM), for the others: at the top dose activity change, negative = inhibition, hits mostly inhibitors | 300,000 compounds, 1.2% hits | AID 540256, 2011; calls by dose curve; tested in HEK293 cells; note: potency is the fitted concentration of half-maximal effect; % is set by controls: 0 for no effect and ±100 for the full control effect; nearly all actives have a fitted effect of over 50% in size
Shiga toxin inh = A qHTS for Small Molecule Inhibitors of Shiga Toxin; inhibition, % at 38.7 µM; AID 2315, 2010; Vero cells, Shiga toxin protein synthesis inhibition reporter; 290,000 compounds, 9.2% hits; in the data active = inhibition mostly above about 28%, no sharp cut-off; inactive = mostly below about 43%; note: 0% is about no effect
Pf growth 48h = Primary qHTS for delayed death inhibitors of the malarial parasite plastid, 48 hour incubation; P. falciparum luciferase growth in erythrocytes, 48 h; 310,000 compounds, 5.9% hits; Potency, µM (series often up to 28.7 µM), for the others: at the highest dose activity change, negative = inhibition, most hits filed as inhibitors; note: potency is the fitted concentration of half-maximal effect; % is set by controls: 0 for no effect and ±100 for the full control effect
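Luciferase-expressing parasites in RBCs, 2% Hct / 0.1% parasitemia final; RPMI 1640 + 0.5% Albumax; 37 C, 5% CO2, one generation; luminescence read-out, lower signal = inhibition.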
Starred values were filed as active, the others as inactive; i = inactive; ? = inconclusive; . = no result given; + = active, no number; [ ] = another dose, or the depositor's remark. An excerpt weighted towards active compounds, which were near 19% of everything screened. Unless noted, calls come from the whole dose curve; as a rule, active = well fitted inhibition curve with a large enough effect; inconclusive = small, poorly fitted or top-dose-only effect, or another doubt; inactive = no such curve, though single readings can be large or run the other way.

SMILES | Cycloheximide cs | Pf growth 96h | MARV entry inh | Lassa entry inh | Shiga toxin inh | Pf growth 48h
CNc1cc(Cl)nc(SC)n1 | 1 | ? | ? | 20%[46.1 µM] | 18 | 23%
COc1ccccc1CNC(=O)Cn1nc(C(F)(F)F)cc1C | . | 15µM* | . | . | . | 12µM*
CCOC(=O)c1c(NC(NC(=O)C(C)C)C(Cl)(Cl)Cl)sc2c1CCC2 (centres undefined) | 15* | 67% | 11µM* | ? | 35 | ?
O=C1c2ccccc2C(=O)N1CCCc1nc(-c2ccncc2)no1 | 0 | 19% | 2% | 1% | 23 | 0%
Nc1nc(N)c(C=Nc2ccc(Br)cc2)c(Nc2ccc(Br)cc2)n1 | 9 | 0.33µM* | . | . | 21 | 0.59µM*
NC(=O)[C@@H]1CCCN1Cc1nc(Cc2ccccc2Cl)no1 | -2 | 3.7µM* | 10%[46.1 µM] | 3%[46.1 µM] | -2 | 2%
C1CN(CCN2CCOCC2)CCN1 | -3 | -33% | 3% | 14% | . | -15%
CC(=O)Nc1ccc(NC(=O)c2cc3c(=O)n(Cc4cccnc4)ccc3nc2C)cc1 | . | . | . | -22%[46.1 µM] | . | .
CSCC[C@H](NC(=O)C(C)(C)Oc1ccc(Cl)cc1)c1nc2ccccc2[nH]1 | 4 | 10µM* | -11% | 21% | 12 | ?
O=C(CS(=O)(=O)c1ccccc1)N1CCCCCC1 | 17* | 27% | ? | 7% | 53* | 38%
CCCCOc1ccc(-c2nc(-c3cccnc3)no2)cc1 | 25* | 26% | ? | -2% | 80* | 45%
O=C(CSc1nncs1)NCc1ccc(F)cc1 | 3 | -14% | 0%[46.1 µM] | 8% | 13 | 0%
CC1CCCCC1NC(=O)c1ccc(S(=O)(=O)NCc2ccco2)cc1 (centres undefined) | 40* | ? | -11% | 0% | 62* | ?
COc1ccccc1N(CC(O)COc1ccc(C)cc1)S(=O)(=O)c1ccccc1 (centres undefined) | 0 | 2.1µM* | ? | ? | 16 | ?
CSc1ncc(C(=O)Nc2cc(C)cc(C)c2)c(-c2ccccc2)n1 | . | . | . | 20%[46.1 µM] | . | .
CCOC(=O)c1ccc(NC(=O)CSCc2ccco2)cc1 | 13* | ? | -8% | 28%[14.3 µM] | 32* | ?
COC(=O)CC(NC(=O)Nc1ccccc1F)c1ccc2c(c1)OCO2 (centres undefined) | 10 | 1% | . | . | 26 | 4%
CCn1c(=O)cc(SCC(=O)NCC2CCCO2)c2ccccc21 (centres undefined) | -2 | ? | ? | -45%[14.3 µM] | 0 | 15%
COc1ccc([N+](=O)[O-])cc1NC(=S)NC(NC(C)=O)C(Cl)(Cl)Cl (centres undefined) | -4 | 15% | . | . | 18 | 8%
COc1cccc(NC(=O)c2ccc(-c3ccc([N+](=O)[O-])cc3)o2)c1 | 18* | ? | ? | 4%[46.1 µM] | 70* | ?
C/C(CC(=O)Nc1ccc(F)cc1F)=N\NC(=O)C(=O)N1CCCCC1 | 40* | ? | . | . | 65* | 26%
COc1ccccc1/C=N/n1nnnc1N | 2 | 114% | ? | 5%[46.1 µM] | 19 | 36%
CCOC(=O)CCCc1ccc(/C(C)=N/NC(=S)NC)cc1 | -2 | 0% | 6% | . | -12 | -20%
Cc1cc(C)nc(CCNC(=O)CC2C(=O)NCCN2Cc2ccccc2)n1 (centres undefined) | 7 | 21% | 10%[46.1 µM] | ? | -7 | 31%
CC1CCCN(c2ccc(C(=O)NCc3ccccc3)cn2)C1 (centres undefined) | 31* | ? | ? | -8%[46.1 µM] | 104* | 61%
SMILES | Cycloheximide cs | Pf growth 96h | MARV entry inh | Lassa entry inh | Shiga toxin inh | Pf growth 48h
C/C(=N\NC(=O)c1cccc2ccccc12)c1ccccn1 | -1 | 2.1µM* | ? | 7.9µM* | -4 | ?
CCN(CC)S(=O)(=O)c1ccc(OC(C)C)c(NC(=O)C2=COCCO2)c1 | . | 8.3µM* | ? | ? | . | ?
CCOC(=O)C1(Cc2cccc(Cl)c2)CCCN(C(=O)c2cc(C)n(C)n2)C1 (centres undefined) | -1 | ? | ? | ? | -18 | -15%
CCc1cccc(N(C(=O)c2csnn2)C(C(=O)NC2CCCC2)c2cccnc2)c1 (centres undefined) | -8 | -2% | -8%[46.1 µM] | 1% | 2 | 1%
CC(C)CN(CC(C)C)C(=O)c1cc2c(=O)n3ccccc3nc2s1 | 3 | 4% | ? | -1% | 17 | -62%
COCCN1CCN(C(=O)c2cc(COc3ccc(F)cc3F)on2)CC1 | 1 | ? | 22% | ? | 10 | 15%
COC(=O)C(C)Oc1ccc(-c2nccc(-c3ccccn3)n2)cc1 (centres undefined) | 16* | 113% | ? | 14%[46.1 µM] | 23 | -9%
O=S(=O)(Cc1ccccc1)Nc1ccc(S(=O)(=O)N2CCCC2)cc1 | -2 | 5% | . | . | 6 | 2.3µM*
CCCCCC(O)(CCN1CCCCC1)c1ccc(OCC)cc1 (centres undefined) | -4 | ? | ? | -25% | -10 | ?
O=C(c1cc2ccccn2n1)N1CCC2(CC1)OCCO2 | 6 | ? | 0% | 26% | -6 | 23%
CC1=CC(C)(C)N2C(=O)C3(C(C#N)=C(N)OC4=C3C(=O)CC(C)(C)C4)c3cc(C)cc1c32 (centres undefined) | 8 | 13µM* | -14% | -10% | -9 | .
Nc1nonc1-c1noc(CCCN2C(=O)c3ccccc3C2=O)n1 | 112* | 87% | ? | 23% | 98* | 83%
O=C(Nc1sc2c(c1C(=O)NCc1cccnc1)CCCC2)c1ccco1 | 7 | ? | ? | -8% | 14 | ?
CN(C)S(=O)(=O)c1cccc(NC(=O)CSc2cccc3cccnc23)c1 | 14 | 7.4µM* | ? | -20% | 47 | 12µM*
COc1ccccc1NC(=O)CN(c1ccccc1F)S(C)(=O)=O | -7 | ? | ? | -1% | 9 | -9%
CC(C)(C)c1ccc(-c2cn(-c3ccc(Br)cc3)c3[n+]2CCCS3)cc1 | -2 | ? | ? | ? | 6 | 2.6µM*
O=C(N/N=C1\CCc2ccccc21)c1ccc(O)cc1 | 43* | 42% | -22% | -29% | 57* | 67%
COc1ccc(-n2nc3c(N4CCCC(C(=O)NCCc5ccccc5C)C4)nnc(C)c3c2C)cc1 (centres undefined) | . | . | . | -17%[46.1 µM] | . | .
Brc1ccccc1-n1nnc(-c2nccs2)n1 | 49* | 78% | . | . | 77* | 281%
COc1ccc(-n2c(C)cc(C(=O)CN3C(=O)c4ccccc4C3=O)c2C)cc1 | 20* | ? | ? | 27% | 40 | 1%
Cc1ccc(OCC(=O)Nc2nonc2-c2ccc(Br)cc2)cc1 | . | . | 2%[46.1 µM] | -14%[46.1 µM] | . | .
Cc1ccc2oc(=O)c3cnn(CC(=O)N4CCN(c5ccc(F)cc5)CC4)c3c2c1 | . | . | 13%[46.1 µM] | 11%[46.1 µM] | . | .
Cc1cccc(C(=O)Nc2ccc(C(=O)c3ccccc3)cc2)c1 | . | . | 12%[46.1 µM] | ? | . | .
Cc1ccc(-c2nn(CC(=O)Nc3ccc4c(c3)nc3n4CCOC3)c(=O)c3ccccc23)cc1 | 6 | 9% | ? | -7% | 14 | ?
Cc1cccc(COCC(Cc2ccccc2)N2CCN(C(=O)c3ccc(Cl)c(Cl)c3)CCC2=O)c1 (centres undefined) | -4 | ? | -45% | 15µM* | -10 | ?
CCCNS(=O)(=O)c1ccc(NC(=O)Cc2cccs2)cc1 | 19* | 44% | 9%[46.1 µM] | -14% | 21 | 28%
COC(=O)c1ccc(/C=C2\N=C(SC)SC2=O)cc1 | -5 | 0% | 2% | 5% | -6 | 0%
COc1ccc(-c2nnc(NC(=O)CS(=O)(=O)c3ccc(F)cc3)o2)cc1 | . | -8% | ? | 9% | . | 3%
